Values without a mark were called inactive.
What was measured:
[1] = system: Schistosoma mansoni schistosomula (NMRI); test: phenotypic severity score (0-4); higher = more antischistosomal effect, active = 2 or more; conditions: 10 µM
[2] = system: Schistosoma mansoni schistosomula (Liberian); test: drug effect (1 - score/DMSO control score) (fraction); higher = more antischistosomal effect, active = 0.5 or more; extreme values may be limits of the assay; conditions: 10 µM
Method in brief: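 A plate was valid only if its 0.1% DMSO wells averaged a score of at least 2. Those wells ran beside duplicate wells in which 50 Liberian-strain Schistosoma mansoni schistosomula each, transformed mechanically from cercariae and pre-incubated at least 12 h, met 10 µM compound in Medium 199 with 5% FCS at 37 °C, 5% CO2. Scoring was visual at 10× at 24, 48 and 72 h, from 3 (normal) to 0 (dead) in quarter-point steps. Drug effect was derived from the mean test-well score against the mean DMSO-well score, with negatives set to zero.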
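Throughout, for phenotypic severity score (0-4): visual microscopic scoring of shape, motility and density changes versus 0.5% DMSO solvent controls, one point per descriptor, degeneracy or death scored 4, mean of duplicate wells.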

SMILES	phenotypic severity score ([1]; 24 h)	phenotypic severity score ([1]; 48 h)	phenotypic severity score ([1]; 72 h)	drug effect ([2]; 24 h)	drug effect ([2]; 48 h)	drug effect ([2]; 72 h)
COc1cccc2c(C)nc(N=C(N)N)nc12	0	0	0	0.182	0.2	0.127
Cc1ccc(NC(=O)CC2COc3ccccc3O2)cc1Cl (stereo not drawn)	0	0	0	0.136	0.3	0.4
Cc1cc(Nc2ccc(C(F)(F)F)cc2)n2ccnc2n1	0	0	0	0.0909	0.15	0.158
Cc1nc2ccccn2c1C(=O)NCc1ccc(Cl)cc1	0	0	0	0.1	0.189	0.333
O=C(C1CCCCC1)N1CC(=O)N2CCc3ccccc3C2C1 (stereo not drawn)	4 (active)	4 (active)	4 (active)	0.3	0.351	0.556 (active)
Cc1noc(C)c1C(=O)N1CCCC(c2[nH]c3c(C)cccc3c2-c2ccncc2)C1 (stereo not drawn)	4 (active)	4 (active)	4 (active)	0.35	0.5 (active)	0.778 (active)
COc1cc(OC)cc(C(=O)NCC2Cc3cc(Cl)cc(-c4ccncc4)c3O2)c1 (stereo not drawn)	0	0	0	0.1	0.189	0.152
COc1cncc(-c2cncc(N3CCN(c4ccncc4)CC3)n2)c1	1	0	0	0.351	0.389	0.688 (active)
c1ccc(Oc2ccc(-c3cc(N4CCNCC4)[nH]n3)cc2)cc1	2 (active)	2 (active)	2 (active)	0.05	0.15	0.444
CC(c1cc(Cl)cc(Cl)c1)N(C)c1ncc2c(N)nc(N)nc2n1 (stereo not drawn)	0	0	0	< 0	< 0	0.167
CS(=O)(=O)c1ccc(C(=O)N(CC2CCCO2)c2nc3ccccc3s2)cc1[N+](=O)[O-] (stereo not drawn)	4 (active)	4 (active)	4 (active)	1 (active)	1 (active)	1 (active)
Cc1[nH]c2cc(F)cc(F)c2c(=O)c1-c1ccc(Oc2ccc(OC(F)(F)F)cc2)cc1	2 (active)	4 (active)	4 (active)	0.45	0.778 (active)	0.75 (active)
CCOc1ccc2cc(-c3nn(C(C)(C)C)c(N)c3C(N)=O)cnc2c1	0	0	0	0.2	0.243	0.389
CCNC(=O)C(C)Nc1nc(-c2cccnc2)nc2sc(C)c(C)c12 (stereo not drawn)	0	0	0	< 0	< 0	0.111
COC(=O)C1=C(C)NC(C)=C(C(=O)OC(C)C)C1c1cccc2nonc12 (stereo not drawn)	2 (active)	0	0	0.15	0.189	0.111
CCC(=O)Nc1ccccc1C(=O)Nc1ccccn1	1	0	0	0.136	0.3	0.236
CNC(=O)C1Cc2ccccc2N1C(=O)Cc1ccc(F)cc1 (stereo not drawn)	0	0	0	0.227	0.2	0.236
COc1cccc(-n2nnnc2S(C)(=O)=O)c1	4 (active)	4 (active)	4 (active)	1 (active)	1 (active)	1 (active)
CC(=O)NCC1CN(c2ccc(-c3ccc(CNCc4cn[nH]n4)cc3)c(F)c2)C(=O)O1 (stereo not drawn)	0	0	0	0.05	0.0556	< 0
CCc1nc2ccc(Cl)cn2c1C(=O)NCc1ccc(N2CCC(c3ccc(OC(F)(F)F)cc3)CC2)cc1	1	0	0	0.105	0.0556	< 0
Cc1cc(C(=O)Nc2cnn(Cc3ccc(Cl)cc3Cl)c2)no1	0	0	0	0.182	0.1	0.127

SMILES	phenotypic severity score ([1]; 24 h)	phenotypic severity score ([1]; 48 h)	phenotypic severity score ([1]; 72 h)	drug effect ([2]; 24 h)	drug effect ([2]; 48 h)	drug effect ([2]; 72 h)
COc1ccc(Oc2ccc([C@@H](C)N(C)c3ncc4c(N)nc(N)nc4n3)cc2)cc1	4 (active)	4 (active)	4 (active)	0.526 (active)	0.5 (active)	0.5 (active)
CNC(=O)c1cc(S(=O)(=O)N2CCN(c3ccccn3)CC2)cs1	0	0	0	0.1	0.135	0.111
Cc1cccnc1NC(=O)c1cccc(OCc2c(C)noc2C)c1	0	0	0	0.0909	0.15	0.127
Cc1cc2ccccc2n1CC(=O)N1CC(C(=O)N2CCCCC2)Oc2ccccc21 (stereo not drawn)	0	1	0	0.05	0.027	0.111
Cc1nnc(NCc2cccc(Cl)c2)c2ccccc12	0	0	0	< 0	0.25	0.127
NCCN(C(=O)c1ccc(Cl)cc1Cl)c1ccc(OCc2ccc(Cl)cc2)cc1	0	0	0	0.4	0.333	0.312
CN1CCC(NCc2cccc(-c3ccc(S(=O)(=O)NCc4ccccc4)cc3)c2)CC1	0	2 (active)	4 (active)	0.6 (active)	0.784 (active)	0.939 (active)
CC(C)(C)c1cc(C(=O)Nc2cccnc2)cc(C(=O)Nc2cccnc2)c1	0	0	0	< 0	0.0811	0.0556
CN1CCN(c2nccc3[nH]c(-c4cccc(F)c4)cc23)CC1	0	2 (active)	4 (active)	0.0909	0.1	0.158
CN1CCN(S(=O)(=O)c2ccc(-c3ccc4c(Nc5ncc(Cl)cn5)ccnc4c3)cc2)CC1	2 (active)	4 (active)	4 (active)	0.6 (active)	0.611 (active)	0.625 (active)
CC1=Nc2ccc(Cl)cc2C(O)(c2ccc(C)cc2)N1CCN1CCCCC1 (stereo not drawn)	0	0	0	< 0	0.188	0.375
O=C(CN1CCOCC1)Nc1ccc2ncnc(Nc3ccc(OCc4cccc(F)c4)c(Cl)c3)c2c1	0	0	0	0.3	0.25	0.222
COc1ccc(C2=NN(C3CCCCCC3)C(=O)C2(C)C)cc1OCc1ccccn1	–	–	–	0.273	0.4	0.4
Cc1nc(-c2ccccn2)nc(NCCc2ccc(S(C)(=O)=O)cc2)c1Cl	0	4 (active)	4 (active)	0.135	0.167	0.5 (active)
C[C@H](c1ccc2c(c1)CCCC2)N(C)c1ncc2c(N)nc(N)nc2n1	0	0	0	0.2	0.278	0.438
Cc1ccc(NC(=O)c2nc[nH]c2C(=O)Nc2nc3ccccc3[nH]2)c(C)c1	3 (active)	4 (active)	4 (active)	0.273	0.4	0.278
Cc1ccc2nc(Cl)c(CNCc3cccs3)cc2c1	0	0	0	0.182	0.2	0.0727
CCn1ncc2c(NC3CCOCC3)c(CNC(=O)c3ccnn3C)c(C)nc21	0	0	0	0.05	0.0811	0.0303
O=C(c1[nH]nc2c1CCCC2)N1CCN(Cc2ccc3c(c2)OCO3)CC1	0	0	0	0.0909	0.25	0.236
CC(C)N=c1cc2n(-c3ccc(Cl)cc3)c3ccccc3nc-2cc1Nc1ccc(Cl)cc1	4 (active)	4 (active)	4 (active)	1 (active)	1 (active)	1 (active)
